# Assay results published in PubChem BioAssay.
# “And” between values parts separate entries of the source, which are not always exact repeats. Identical values can stand only once. The source made the active and inactive calls. Cut-off read from the data, not from the text of the source, unless noted: active = inhibition above about 80%; inactive = the rest.
# Assay: growth inhibition, single agent and combos, cell-based, chromothripsis tumors, cisplatin or BGB combos (AID 1671450);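 note: cells exposed to compound for four days; 0% = vehicle DMSO and 100% = cell killing by high DMSO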
# Conditions: HDN33 neuroblastoma cells, single agent, at 5 µM, stronger effect = higher value
row,SMILES,inhibition
1,COc1cc([C@@H]2c3cc4c(cc3[C@@H](O[C@@H]3O[C@@H]5CO[C@@H](c6cccs6)O[C@H]5[C@H](O)[C@H]3O)[C@H]3COC(=O)[C@H]23)OCO4)cc(OC)c1O,88% and 95.5%
2,N=c1ccn2c(n1)O[C@H]1[C@H](O)[C@@H](CO)O[C@H]12,81.4%
3,COc1cc(NS(C)(=O)=O)ccc1Nc1c2ccccc2nc2ccccc12,88.6% and 78.5%

# Assay: growth inhibition, single agents and combos, ICB984, cell-based, cisplatin or BGB combos, synergistic combos for chromothripsis tumors (AID 1671451; call rule not given here;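 note: cells exposed for 96 hours before readout; 0% = vehicle DMSO and 100% = killing by high DMSO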)
# Conditions: ICB984 medulloblastoma cells, drug combinations, BGB IC20 combo, at 0.005 µM, stronger effect = higher value
row,SMILES,inhibition
1,COc1cc([C@@H]2c3cc4c(cc3[C@@H](O[C@@H]3O[C@@H]5CO[C@@H](c6cccs6)O[C@H]5[C@H](O)[C@H]3O)[C@H]3COC(=O)[C@H]23)OCO4)cc(OC)c1O,20.5% and 3.66%
2,N=c1ccn2c(n1)O[C@H]1[C@H](O)[C@@H](CO)O[C@H]12,-16.9%
3,COc1cc(NS(C)(=O)=O)ccc1Nc1c2ccccc2nc2ccccc12,-6.17% and -3.09%

# Same assay, conditions: ICB984 medulloblastoma cells, drug combinations, BGB IC40 combo, at 0.005 µM, stronger effect = higher value
row,SMILES,inhibition
1,COc1cc([C@@H]2c3cc4c(cc3[C@@H](O[C@@H]3O[C@@H]5CO[C@@H](c6cccs6)O[C@H]5[C@H](O)[C@H]3O)[C@H]3COC(=O)[C@H]23)OCO4)cc(OC)c1O,-28.7% and -5.88%
2,N=c1ccn2c(n1)O[C@H]1[C@H](O)[C@@H](CO)O[C@H]12,-39.5%
3,COc1cc(NS(C)(=O)=O)ccc1Nc1c2ccccc2nc2ccccc12,3.68% and -48.5%

# Same assay, conditions: ICB984 medulloblastoma cells, drug combinations, BGB IC40 combo, at 0.05 µM, stronger effect = higher value
row,SMILES,inhibition
1,COc1cc([C@@H]2c3cc4c(cc3[C@@H](O[C@@H]3O[C@@H]5CO[C@@H](c6cccs6)O[C@H]5[C@H](O)[C@H]3O)[C@H]3COC(=O)[C@H]23)OCO4)cc(OC)c1O,-11.6% and -12.3%
2,N=c1ccn2c(n1)O[C@H]1[C@H](O)[C@@H](CO)O[C@H]12,-9.88%
3,COc1cc(NS(C)(=O)=O)ccc1Nc1c2ccccc2nc2ccccc12,39.5% and 18.4%

# Same assay, conditions: ICB984 medulloblastoma cells, drug combinations, at 0.5 µM, stronger effect = higher value
row,SMILES,inhibition
1,COc1cc([C@@H]2c3cc4c(cc3[C@@H](O[C@@H]3O[C@@H]5CO[C@@H](c6cccs6)O[C@H]5[C@H](O)[C@H]3O)[C@H]3COC(=O)[C@H]23)OCO4)cc(OC)c1O,-25.1% (inactive) and -14.4% (inactive)
2,N=c1ccn2c(n1)O[C@H]1[C@H](O)[C@@H](CO)O[C@H]12,-19.6% (inactive)
3,COc1cc(NS(C)(=O)=O)ccc1Nc1c2ccccc2nc2ccccc12,-24.7% (inactive) and -27.8% (inactive)

# Same assay, conditions: ICB984 medulloblastoma cells, drug combinations, cisplatin combo, at 0.05 µM, stronger effect = higher value
row,SMILES,inhibition
1,COc1cc([C@@H]2c3cc4c(cc3[C@@H](O[C@@H]3O[C@@H]5CO[C@@H](c6cccs6)O[C@H]5[C@H](O)[C@H]3O)[C@H]3COC(=O)[C@H]23)OCO4)cc(OC)c1O,-14.7% and -16.3%
2,N=c1ccn2c(n1)O[C@H]1[C@H](O)[C@@H](CO)O[C@H]12,-12.9%
3,COc1cc(NS(C)(=O)=O)ccc1Nc1c2ccccc2nc2ccccc12,39.5% and 15.2%

# Same assay, conditions: ICB984 medulloblastoma cells, drug combinations, cisplatin combo, at 0.5 µM, stronger effect = higher value
row,SMILES,inhibition
1,COc1cc([C@@H]2c3cc4c(cc3[C@@H](O[C@@H]3O[C@@H]5CO[C@@H](c6cccs6)O[C@H]5[C@H](O)[C@H]3O)[C@H]3COC(=O)[C@H]23)OCO4)cc(OC)c1O,-25.3% and 3.4%
2,N=c1ccn2c(n1)O[C@H]1[C@H](O)[C@@H](CO)O[C@H]12,-20.7%
3,COc1cc(NS(C)(=O)=O)ccc1Nc1c2ccccc2nc2ccccc12,-38.9% and -24.5%

# Same assay, conditions: ICB984 medulloblastoma cells, drug combinations, cisplatin combo, at 5 µM, stronger effect = higher value
row,SMILES,inhibition
1,COc1cc([C@@H]2c3cc4c(cc3[C@@H](O[C@@H]3O[C@@H]5CO[C@@H](c6cccs6)O[C@H]5[C@H](O)[C@H]3O)[C@H]3COC(=O)[C@H]23)OCO4)cc(OC)c1O,-14.6% and 1.51%
2,N=c1ccn2c(n1)O[C@H]1[C@H](O)[C@@H](CO)O[C@H]12,-55.6%
3,COc1cc(NS(C)(=O)=O)ccc1Nc1c2ccccc2nc2ccccc12,-5% and -33%

# Same assay, conditions: ICB984 medulloblastoma cells, drug combinations, measured here: 5 uM single agent, at 5 µM, stronger effect = higher value
row,SMILES,inhibition
1,COc1cc([C@@H]2c3cc4c(cc3[C@@H](O[C@@H]3O[C@@H]5CO[C@@H](c6cccs6)O[C@H]5[C@H](O)[C@H]3O)[C@H]3COC(=O)[C@H]23)OCO4)cc(OC)c1O,-8.36% and -4.68%
2,N=c1ccn2c(n1)O[C@H]1[C@H](O)[C@@H](CO)O[C@H]12,-6.48%
3,COc1cc(NS(C)(=O)=O)ccc1Nc1c2ccccc2nc2ccccc12,3.59% and -0.607%

# Assay: growth inhibition, single agents and combos, LFS_MB_1R, cell-based, cisplatin or BGB combos, synergistic combos for chromothripsis tumors (AID 1671452);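 note: cells exposed for 96 hours before readout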
# Conditions: LFS_MB_1R medulloblastoma cells, at 0.5 µM, stronger effect = higher value
row,SMILES,inhibition
1,COc1cc([C@@H]2c3cc4c(cc3[C@@H](O[C@@H]3O[C@@H]5CO[C@@H](c6cccs6)O[C@H]5[C@H](O)[C@H]3O)[C@H]3COC(=O)[C@H]23)OCO4)cc(OC)c1O,-4.7% (inactive) and -8.97% (inactive)
2,N=c1ccn2c(n1)O[C@H]1[C@H](O)[C@@H](CO)O[C@H]12,-7.06% (inactive)
3,COc1cc(NS(C)(=O)=O)ccc1Nc1c2ccccc2nc2ccccc12,1.68% (inactive) and -19.1% (inactive)

# Same assay, conditions: LFS_MB_1R medulloblastoma cells, measured here: combination with BGB IC40, at 0.05 µM, stronger effect = higher value
row,SMILES,inhibition
1,COc1cc([C@@H]2c3cc4c(cc3[C@@H](O[C@@H]3O[C@@H]5CO[C@@H](c6cccs6)O[C@H]5[C@H](O)[C@H]3O)[C@H]3COC(=O)[C@H]23)OCO4)cc(OC)c1O,1.41% and -17.3%
2,N=c1ccn2c(n1)O[C@H]1[C@H](O)[C@@H](CO)O[C@H]12,-18.8%
3,COc1cc(NS(C)(=O)=O)ccc1Nc1c2ccccc2nc2ccccc12,17.9% and -5.14%

# Same assay, conditions: LFS_MB_1R medulloblastoma cells, measured here: combination with cisplatin, at 0.5 µM, stronger effect = higher value
row,SMILES,inhibition
1,COc1cc([C@@H]2c3cc4c(cc3[C@@H](O[C@@H]3O[C@@H]5CO[C@@H](c6cccs6)O[C@H]5[C@H](O)[C@H]3O)[C@H]3COC(=O)[C@H]23)OCO4)cc(OC)c1O,10.9% and 4.47%
2,N=c1ccn2c(n1)O[C@H]1[C@H](O)[C@@H](CO)O[C@H]12,43.5%
3,COc1cc(NS(C)(=O)=O)ccc1Nc1c2ccccc2nc2ccccc12,10% and -20.9%
